Some compounds were tested as several samples or in several runs, with calls that do not always agree. Activity calls are given as the source filed them. Rule for the calls: active = hit-call score of the fitted dose curve at least 0.9, where 1 is the maximum; inactive = score below 0.9.

This test in a line: APR_HepG2_MitoticArrest_1hr: Apredica 1-hour HepG2 Assay for Mitotic Arrest (AID 2282672). Particulars: high-content imaging, actives raise or lower the signal. The protocol: APR_HepG2_1hr is a cell-based, multiplexed-readout assay that uses HepG2, a human liver cell line, with measurements taken at 1 hour after chemical dosing in a 384-well plate.APR_HepG2_MitoticArrest_1hr is one of 10 assay component(s) measured or calculated from the APR_HepG2_1hr assay. It is designed to make measurements of cell phenotype, a form of morphology reporter, as detected with fluorescence intensity signals by HCS Fluorescent Imaging technology.Data from the assay component APR_HepG2_MitoticArrest_1hr was analyzed into 1 assay endpoint. This assay endpoint, APR_HepG2_MitoticArrest_1hr, was analyzed with bidirectional fitting relative to DMSO as the negative control and baseline of activity. Using a type of morphology reporter, measures of protein for gain or loss-of-signal activity can be used to understand the signaling at the pathway-level as they relate to the gene . Furthermore, this assay endpoint can be referred to as a primary readout, because this assay has produced multiple assay endpoints where this one serves a signaling function. To generalize the intended target to other relatable targets, this assay endpoint is annotated to the cell cycle intended target family, where the subfamily is arrest.
Cells were treated with dimethyl sulfoxide (DMSO) as a solvent control at a final concentration of 0.5% v/v or with compounds in DMSO with a resulting final DMSO concentration of 0.5% v/v. Compound treatment was done at concentrations of 0.39, 0.78, 1.56, 3.12, 6.24, 12.5, 25, 50, 100, and 200 uM in duplicate on each plate. Cells were treated with compounds for 1, 24, or 72 hr. Carbonyl […] m-chloro-phenylhydrazone (CCCP) and taxol were used as positive controls for mitochondrial function and cytoskeletal stability, respectively; DMSO served as the negative control for this experiment. Cells were fixed by the direct addition of 50 uL formaldehyde in Hank's Balanced Salt Solution (HBSS) to a final concentration of 3.7%. After incubation in the fixation medium for 30 min at room temperature (293-298 K), cells were rinsed twice with HBSS and treated with cell permeabilization buffer (16 uL of 0.5% Triton X-100) for 10 min at room temperature (293-298 K) before labeling. For mitochondrial membrane potential and mitochondrial measurements, pre-fixed cells were incubated with 50 uL of MitoTracker Red CMXRos (Invitrogen) at a concentration of 250 nM for 30 min before fixation. In the remaining cases, post-fixed cells were labeled by incubation with a multiplexed mixture of primary antibodies in HBSS for 60 min at room temperature (293-298 K) to detect immunoreactivity of c-Jun (1:500), phospho-histone H3 (1:100), phospho-histone H2A.x (1:200), p53 (1:400), alpha-tubulin (1:200) and Hoechst 33342 (2 ug/mL). Cells were labeled for multiplexed imaging on two separate plates: a) Hoechst 33342, MitoTracker Red, phospho-histone H3, and alpha-tubulin, and b) Hoechst 33342, phospho-histone H2A.x, and c-Jun. A final rinse with HBSS (50 uL) was performed before analysis. The primary and secondary antibodies for the proteins were phospho-histone H3 (rabbit anti-phospho-histone H3 and FITC-donkey anti-rabbit IgG), phospho-histone H2A.x (mouse anti-phospho-histone H2A.x and FITC-donkey anti-mouse IgG), c-Jun (rabbit anti-phospho-c-Jun and Cy3-donkey anti-rabbit IgG), p53 (sheep anti-p53 and Cy5-donkey anti-sheep IgG), alpha-tubulin (mouse anti-alpha-tubulin and Cy5-donkey anti-mouse IgG). These antibodies are available as the CellCiphr HepG2 assay kit (Millipore).Digital images of each well were captured using a Cellomics ArrayScan VTI (Thermo Scientific Cellomics) (0.8 NA objective, 0.63x optical coupler, and XF-93 filter set) at 20x magnification. The images were acquired using the autofocus feature of the ArrayScan instrument, which entails the following steps. First, the camera focuses on channel 1 (Hoechst 33342), where nuclei are identified. Second, a Z offset of 1 um is used for capturing mitochondria (MitoTracker Red). […]
`CNC(=S)S`: the call was inactive.
Still for that read-out and setting: to `C=CC1(C)OC(=O)N(c2cc(Cl)cc(Cl)c2)C1=O` (stereo not given) belongs “inactive”; to `COc1nc(C)nc(NC(=O)NS(=O)(=O)c2ccccc2CCC(F)(F)F)n1`, “inactive”; to `COC(=O)N(OC)c1ccccc1COc1ccn(-c2ccc(Cl)cc2)n1`, “inactive”.
Turning to `C=CCC1=C(C)[C@@H](OC(=O)[C@@H]2[C@@H](C=C(C)C)C2(C)C)CC1=O`, the call was inactive.
On the same count and under the same terms, to `CNC(=O)ON=CC(C)(C)SC` belongs “inactive”.
With `Cc1ccc(-c2c(Cl)nc(C#N)n2S(=O)(=O)N(C)C)cc1`, the result was inactive.
As to `CN(C)C(=S)SSC(=S)N(C)C`, the result was inactive.
Take `CCCCC(CC)COC(=O)c1ccccc1C(=O)OCC(CC)CCCC` (stereo not given): the molecule was classed as inactive.
As to `Fc1ccc(Oc2ccnc3cc(Cl)cc(Cl)c23)cc1`, the molecule was called inactive.
With `COP(N)(=O)SC` (stereo not given), the molecule was classed as inactive.
In the case of `CCCCNC(=O)OCC#CI`, the molecule was called inactive and the concentration at half-maximal activity (AC50) is 28.8 µM (active).
For `O=C(O)COc1nc(Cl)c(Cl)cc1Cl`, the result was inactive.
Consider `N#Cc1nn(-c2c(Cl)cc(C(F)(F)F)cc2Cl)c(N)c1S(=O)C(F)(F)F` (stereo not given), for which the result was inactive.
For `Oc1ccccc1-c1ccccc1`, the outcome was inactive.
Take `COC(=O)C=C(C)OP(=O)(OC)OC`: the call was inactive.
The same measure, in the same setting: to `CCCN(CCC)c1c([N+](=O)[O-])cc(S(N)(=O)=O)cc1[N+](=O)[O-]` belongs “inactive”.
For `CC(C)(C)c1ccc(CSc2cnn(C(C)(C)C)c(=O)c2Cl)cc1`, the call was inactive.
As for `N#CC(CCc1ccc(Cl)cc1)(Cn1cncn1)c1ccccc1` (stereo not given), the result was inactive.
Take `C=CCC1=C(C)C(OC(=O)C2C(C=C(C)C)C2(C)C)CC1=O` (stereo not given): the molecule was classed as inactive.
Turning to `CC1COC(Cn2cncn2)(c2ccc(Oc3ccc(Cl)cc3)cc2Cl)O1` (stereo not given), the molecule was called inactive.
On the same count and under the same terms, as for `CCCC1COC(Cn2cncn2)(c2ccc(Cl)cc2Cl)O1` (stereo not given), the entry is “inactive”; as for `CCCCNC(=O)n1c(NC(=O)OC)nc2ccccc21`, “inactive”; as for `O=C(O)c1nc(Cl)ccc1Cl`, “inactive”.
On the same count and under the same terms, to `CC(C)C1(C)N=C(c2nc3ccccc3cc2C(=O)O)NC1=O` (stereo not given) belongs “inactive”; to `COC(=O)c1ccccc1C(=O)OC`, “inactive”.
On to `OC(c1ccc(Cl)cc1)(c1cncnc1)c1ccccc1Cl` (stereo not given), for which the molecule was called inactive.
The same measure, in the same setting: as for `COc1cnc(OC)n2nc(NS(=O)(=O)c3c(OCC(F)F)cccc3C(F)(F)F)nc12`, the entry is “inactive”.
The same measure, in the same setting: to `CCNc1nc(Cl)nc(NC(C)C)n1` belongs “inactive”; to `CCOc1cc(Oc2ccc(C(F)(F)F)cc2Cl)ccc1[N+](=O)[O-]`, “inactive”.
For the molecule `CCOC(=O)C(Cl)Cc1cc(-n2nc(C)n(C(F)F)c2=O)c(F)cc1Cl` (stereo not given), the result was inactive.
The same measure, in the same setting: to `CC(Oc1ccc(Cl)cc1Cl)C(=O)O` (stereo not given) belongs “inactive”.
Same read-out and setting: as for `CC1=C(C(=O)Nc2ccccc2)SCCO1`, the entry is “inactive”; as for `COc1nc(C)nc(NC(=O)NS(=O)(=O)c2ccccc2Cl)n1`, “inactive”; as for `Cc1c(F)c(F)c(COC(=O)C2C(/C=C(\Cl)C(F)(F)F)C2(C)C)c(F)c1F` (stereo not given), “inactive”.
Regarding `COc1nc(NC(C)C)nc(NC(C)C)n1`, the molecule was called inactive.
On to `C#CCOS(=O)OC1CCCCC1Oc1ccc(C(C)(C)C)cc1` (stereo not given), for which the call was inactive.
For the molecule `CON(C)C(=O)Nc1ccc(Cl)c(Cl)c1`, the molecule was called inactive.
Consider `COC(=O)C(C)Oc1ccc(Oc2ccc(Cl)cc2Cl)cc1` (stereo not given), for which the outcome was inactive.

By AC50 is commonly meant the concentration giving half of the maximal activity seen.

(Values after PubChem BioAssay (EPA / NIEHS).)
